# Screening data (PubChem)
# KDM5B inh: Primary screen for KDM5B Histone Demethylases FDH-coupled qHTS; Potency, µM (highest dose often 57.7 µM), actives largely listed as inhibitors; Lysine-specific demethylase 5B (Homo sapiens), Q9UGL1; 220,000 compounds, 2.6% hits; KDM5B demethylase, FDH-coupled NADH fluorescence (FDH is formaldehyde dehydrogenase); active means well fitted inhibition curve with a large enough effect; further: 0% is about no effect; nearly all actives have a fitted effect of over 70% in size
# Target sequence (Q9UGL1 whole entry, looked up): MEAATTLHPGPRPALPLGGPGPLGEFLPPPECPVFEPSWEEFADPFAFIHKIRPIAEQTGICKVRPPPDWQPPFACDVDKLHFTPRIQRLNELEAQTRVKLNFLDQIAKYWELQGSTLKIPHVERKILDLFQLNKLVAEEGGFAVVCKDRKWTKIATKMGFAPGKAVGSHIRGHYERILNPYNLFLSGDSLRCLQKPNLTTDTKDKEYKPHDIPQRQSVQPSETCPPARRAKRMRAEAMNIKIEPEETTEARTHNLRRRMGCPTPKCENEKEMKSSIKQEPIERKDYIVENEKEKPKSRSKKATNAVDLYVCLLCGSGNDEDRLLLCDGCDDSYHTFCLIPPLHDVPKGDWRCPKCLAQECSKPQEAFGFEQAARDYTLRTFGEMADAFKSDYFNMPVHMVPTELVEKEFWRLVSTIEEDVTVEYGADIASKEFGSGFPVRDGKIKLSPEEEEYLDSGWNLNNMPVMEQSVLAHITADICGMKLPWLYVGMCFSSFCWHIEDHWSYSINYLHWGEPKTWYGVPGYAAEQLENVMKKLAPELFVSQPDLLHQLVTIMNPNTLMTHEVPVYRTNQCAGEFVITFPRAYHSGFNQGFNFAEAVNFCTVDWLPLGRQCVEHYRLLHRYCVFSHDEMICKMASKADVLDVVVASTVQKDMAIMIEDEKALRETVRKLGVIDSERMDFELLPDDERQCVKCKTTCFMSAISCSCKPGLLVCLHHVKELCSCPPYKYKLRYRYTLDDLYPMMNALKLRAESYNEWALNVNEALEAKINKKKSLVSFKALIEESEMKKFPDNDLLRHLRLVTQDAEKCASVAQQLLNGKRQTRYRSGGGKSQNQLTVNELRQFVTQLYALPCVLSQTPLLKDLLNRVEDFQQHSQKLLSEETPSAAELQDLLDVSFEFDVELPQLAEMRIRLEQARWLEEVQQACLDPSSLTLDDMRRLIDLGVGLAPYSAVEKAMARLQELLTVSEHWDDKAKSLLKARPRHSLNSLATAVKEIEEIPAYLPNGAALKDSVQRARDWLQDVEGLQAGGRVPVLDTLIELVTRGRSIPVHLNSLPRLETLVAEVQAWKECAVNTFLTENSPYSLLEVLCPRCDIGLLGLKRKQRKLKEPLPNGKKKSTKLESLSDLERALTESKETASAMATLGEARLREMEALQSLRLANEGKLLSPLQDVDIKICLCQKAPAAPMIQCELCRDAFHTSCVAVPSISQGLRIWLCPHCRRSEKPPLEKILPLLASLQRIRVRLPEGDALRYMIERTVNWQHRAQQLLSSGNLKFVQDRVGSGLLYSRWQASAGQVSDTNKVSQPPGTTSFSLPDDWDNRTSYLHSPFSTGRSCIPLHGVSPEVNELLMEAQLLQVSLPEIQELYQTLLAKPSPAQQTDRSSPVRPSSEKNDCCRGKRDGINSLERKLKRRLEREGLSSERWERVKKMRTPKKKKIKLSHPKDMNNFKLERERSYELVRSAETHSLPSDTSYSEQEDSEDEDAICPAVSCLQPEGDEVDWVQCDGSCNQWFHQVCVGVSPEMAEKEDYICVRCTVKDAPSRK
#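 Measured: NADH fluorescence change, 30 min, RT. System: KDM5BΔAP 200 nM final, H3K4me3 peptide, α-KG, Fe(II), ascorbate, NAD⁺ plus FDH, pH 7.5 HEPES. Compounds: titrated, 10 min pre-incubation with enzyme.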
# Starred values were filed as active, the others as inactive; i = inactive. The sample as a whole holds a higher share of hits than the screen did. Potency means the concentration at half of the fitted maximal effect.
SMILES,KDM5B inh
CCOC(=O)CCn1nc(C)c2c(C)n(-c3ccccc3)nc2c1=O,i
c1cncc(CCn2ccnc2-c2cc3n(n2)CCCNC3)c1,i
Cc1ccc2[nH]cc(CCNC(=O)c3ccc(F)cc3)c2c1,i
COc1cc(/C=C/C(=O)c2ccccc2OC)ccc1OC(F)F,i
CCn1c(=O)c2c(nc(-n3nc(C)cc3C)n2CC)n(C)c1=O,i
CCOC(=O)c1c(C)[nH]c(C)c1S(=O)(=O)N(C)CC(=O)Nc1cccc(C(C)=O)c1,i
CCCc1noc(-c2cccn3c(CNC(=O)C4CC4)nnc23)n1,25µM*
COc1ccc(-c2cc(C(=O)N3CCOC(C)C3)c3ccccc3n2)cc1OC (centres undefined),i
Cc1ccc(-c2noc([C@@H]3Cc4nc[nH]c4CN3Cc3ccc(N(C)C)cc3)n2)cc1,i
O=C1CO[C@H]2CN(c3ncccn3)C[C@H]2N1Cc1ccccc1,35µM*
CCN1CCN(C(=O)CS(=O)Cc2nc(-c3ccc(OC)c(OC)c3)oc2C)CC1 (centres undefined),i
Cc1nn2c(SCC(=O)NCc3ccccc3Cl)nc3ccccc3c2nc1=O,i
CC(C)(C)NC(=O)c1cnn(-c2ccccc2)c1C1CCN(C(=O)OC(C)(C)C)CC1,i
COc1ncccc1-c1cnc2[nH]cc(CC(=O)Nc3cc(C)nn3C)c2c1,40µM*
COc1ccc(C(=O)N2C[C@@H](C(N)=O)[C@H](C3CCN(C)CC3)C2)cc1,i
O=C(Nc1ccccc1)N1Cc2[nH]cnc2C[C@H]1c1nc(-c2ccc3ccccc3c2)no1,i
CNc1nnc(SCc2coc(-c3ccccc3)n2)s1,i
O=C(Nc1ccccc1)O[C@@H]1CO[C@H]2[C@@H]1OC[C@@H]2n1nnnc1SCc1ccco1,35µM*
Cn1cc(-c2cc(=O)c3ccnc(NCc4ccc(F)cc4)c3o2)cn1,32µM*
CCNC(=O)N1CCC(c2noc(-c3ccccc3)n2)C1 (centres undefined),i
N#Cc1c(N)n[nH]c1CCCCCNc1ncnc2c1cnn2-c1ccccc1,i
O=C(C1CC(=O)N(C2CCCC2)C1)N1CCN(c2ccc(Cl)cn2)CC1 (centres undefined),32µM*
O=C(NC1CCC1)C1CCCN(C2CCN(C3Cc4ccccc4C3)CC2)C1 (centres undefined),i
Cc1c(C(=O)Nc2ccc3oc(-c4ccc(F)cc4)nc3c2)cccc1[N+](=O)[O-],i
CNC(=O)[C@@H]1CN(C(=O)c2cc3ccc(OC)cc3[nH]2)C[C@H]1C1CCN(C)CC1,20µM*
SMILES,KDM5B inh
Cc1ccc2nc(-c3ccc(C)s3)cc(C(=O)NCCN3CCOCC3)c2c1,i
Cn1ccc2c(C(=O)NCCc3cnc[nH]3)nc(-c3cnn(Cc4ccccc4)c3)cc21,32µM*
COc1cc2c(cc1OC)C(C[C@H]1CN(C(=O)c3ccc(F)cc3)CC[C@H]1CC(=O)O)=NCC2,i
COc1ccc(NC(=O)N2CCN(S(=O)(=O)c3ccc4c(c3)NC(=O)C(C)O4)CC2)cc1 (centres undefined),i
CCOc1ccc(OCC)c(S(=O)(=O)n2nnc3ccccc32)c1,i
CC(=O)Nc1ccc(CN2CCC3(CC2)CNC(=O)c2ccccc2O3)cc1,i
Cc1cc(NC(=O)COC(=O)c2cc3ccccc3o2)no1,i
O=C(CC1CC2CCC1C2)OCC(=O)c1ccc2c(c1)OCO2 (centres undefined),i
COCCCn1c(C(C)Oc2ccc(C(C)(C)C)cc2)n[nH]c1=S (centres undefined),i
CC(C)CNc1ccc2nnc(-c3ccc(F)cn3)n2n1,32µM*
O=C1CC(c2ccccc2O)Cc2nc(N3CCN(c4cccc(C(F)(F)F)c4)CC3)ncc21 (centres undefined),i
CCc1cccc(C)c1NC(=O)CCc1ncc(-c2ccc(F)cc2F)o1,i
Cc1cn2nc(C(=O)NCc3ccccc3Cl)cc2c(=O)[nH]1,i
CC(C)(Oc1nn(Cc2cccc(Cl)c2)c2ccccc12)C(=O)NCC[S+](C)(=O)[O-],i
CCCC(=O)NCCCCCCNC(=O)CCC,i
COC(=O)CNC(=O)c1nc(-c2cc(Cl)cc(Cl)c2)c2ccccn12,25µM*
Cc1ccc(CNC(=O)C2(c3ccc(NS(C)(=O)=O)cc3)CCCCC2)o1,i
COc1ccc(NC(=O)c2cc3c(N4CCSCC4)nc(C)cn3n2)cc1F,28µM*
C=CCO[C@@H]1C[C@H]2C(=O)Nc3ccc(-c4ccccc4)cc3C(=O)N2C1,i
CN(C)CCCNCc1ccccc1,i
Cc1ccc(Sc2ccc(Cl)nn2)cc1,i
COc1cc2c(cc1OC)C(C[C@H]1CN(C(=O)c3ccccc3)CC[C@H]1CC(=O)O)=NCC2,i
COc1ccc(Cc2nc3nccc(-c4ccco4)n3n2)cc1,i
Cn1c(=O)[nH]c(=O)c2c1nc(SCC(N)=O)n2CCc1ccccc1,i
O=C1c2cnc(-c3ccccc3)nc2OCCN1Cc1ccccc1,i
SMILES,KDM5B inh
O=C(NCc1cccc(C(F)(F)F)c1)c1ccc(CN2CCCCC2)cc1,i
O=C(NCc1ccc(F)cc1)c1cc(C2CC2)nc2onc(C3CCNCC3)c12,i
O=C(Cn1nc(C(=O)O)c2ccccc2c1=O)NCc1cccc(Cl)c1,i
OC(CNCc1ccc2ccccc2c1)c1ccccc1 (centres undefined),i
COc1ccc(C(=O)N2CCc3ccc(C(=O)NCc4ccccc4)cc32)cc1,i
NC(=S)N/N=C/c1ccc2ccccc2n1,i
CC(=O)Nc1ccccc1-c1c(C)nn2c1N(Cc1ccccc1)CCC2,i
CC#CCn1cc2c3c(cccc31)[C@H](CC(C)C)N[C@H](C(=O)NC1CCCC1)C2,i
CCCCCCC1COC(c2ccc(Br)cc2)OC1 (centres undefined),i
O=C(c1nc(-c2cccc(C(F)(F)F)c2)c2cnccn12)N1CCOCC1,10µM*
CCN(C)C(=O)CCc1c(C)nn(-c2cccc(C)c2)c1Oc1ccc(F)cc1F,32µM*
CC(O)c1ccc(-c2ccc(CNC3CCCCC3)o2)cc1 (centres undefined),i
CC(=O)N1CCC(C(=O)NCc2ncc(-c3ccccc3)o2)CC1,i
Nc1n[nH]c(CNc2cc(-c3ccc(F)cc3)nc3ccnn23)n1,28µM*
CN(C)S(=O)(=O)N1CCC(Oc2ccc(C(=O)N3C[C@H]4CC[C@H]3C4)cc2)CC1,i
O=C(CSc1nc(=O)n(Cc2ccccn2)c2c1CCC2)NC1CCCC1,i
COc1cc(Nc2c(C#N)cnc3c(OC)cccc23)cc(OC)c1OC,i
O=C(Nc1ccncc1)c1ccc(COc2ccccc2Cl)cc1,i
CCOC(=O)c1ccc(NC(=O)N(C)Cc2nc(-c3ccccc3C)oc2C)cc1,i
Cn1ccc2c(C(=O)NCc3cccnc3)nc(-c3cccnc3)cc21,i
CN(CC(=O)NC(=O)NCc1ccccc1)Cc1ccccc1,i
COc1ccc(N2CCN(C(=O)c3cnc(N4CCCC4)nc3C)CC2)cc1,i
COc1ccc(OCc2nc(C3CN(C(=O)Cc4c[nH]c5ccccc45)C3)no2)cc1,i
COC(=O)c1cccn(C)c1=S,i
CC1(c2ccccc2)N(Cc2ccccc2)C(=O)OC12CCN(C(=O)Cc1cccc(F)c1)CC2 (centres undefined),i
CNC(=O)CSc1cc(C)c2cc(C)cc(C)c2n1,i
